Laboratory results as given in PubChem BioAssay (NCI).
This is part of a sample that, as a whole, favours compounds with a hit. Of some 83,000 tested, about 20% had one in any assay.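 Cell lines were cultured in 96-well plates, exposed to a single compound concentration, and assessed for percent growth 48 hours later.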 A number with no mark means an inactive call. The source made the active and inactive calls. The calls were made as follows: active = growth percent below 10; inactive = the rest.

What was measured:
Experiment in all cases: NCI-60 one-dose screen, 48 h (100 = growth as untreated, 0 = no growth, -100 = all killed)
Settings in all cases: 10 µM unless noted
SR leukemia = system: SR leukemia
RPMI-8226 leukemia = system: RPMI-8226 leukemia
OVCAR-8 ovarian = system: OVCAR-8 ovarian
OVCAR-5 ovarian = system: OVCAR-5 ovarian
OVCAR-4 ovarian = system: OVCAR-4 ovarian
SK-OV-3 ovarian = system: SK-OV-3 ovarian
IGROV1 ovarian = system: IGROV1 ovarian
OVCAR-3 ovarian = system: OVCAR-3 ovarian
HS 578T breast = system: HS 578T breast
NCI/ADR-RES ovarian = system: NCI/ADR-RES ovarian
T-47D breast = system: T-47D breast
BT-549 breast = system: BT-549 breast
MDA-MB-435 melanoma = system: MDA-MB-435 melanoma
SW-620 colon = system: SW-620 colon
MCF7 breast = system: MCF7 breast
HCT-116 colon = system: HCT-116 colon
HCC-2998 colon = system: HCC-2998 colon
KM12 colon = system: KM12 colon

| Compound | growth (SR leukemia) | growth (RPMI-8226 leukemia) | growth (OVCAR-8 ovarian) | growth (OVCAR-5 ovarian) | growth (OVCAR-4 ovarian) | growth (SK-OV-3 ovarian) | growth (IGROV1 ovarian) | growth (OVCAR-3 ovarian) | growth (HS 578T breast) | growth (NCI/ADR-RES ovarian) | growth (T-47D breast) | growth (BT-549 breast) | growth (MDA-MB-435 melanoma) | growth (SW-620 colon) | growth (MCF7 breast) | growth (HCT-116 colon) | growth (HCC-2998 colon) | growth (KM12 colon) |
| --- | --- | --- | --- | --- | --- | --- | --- | --- | --- | --- | --- | --- | --- | --- | --- | --- | --- | --- |
| C[C@@H]1O[C@@H](O[C@@H]2C[C@H](c3ccc4c(c3O)C(=O)C3=C(C4=O)[C@@]4(O)C(=O)C[C@](C)(O)C[C@@]4(O)C=C3)O[C@H](C)[C@H]2O)C[C@H](O)[C@@H]1O | 76.7% | 92% | 96.7% | 102% | 92% | 106% | 91.2% | 105% | 94.4% | 91.8% | 93.8% | 100% | 103% | 95% | 91.8% | 98.9% | 102% | 99.7% |
| CN(C)c1ccc(/C=C/C(=O)c2ccccc2)cc1 | 25.1% | 76.4% | 93.1% | 113% | 101% | 96.9% | 99.2% | 90.2% | 98.4% | 81.3% | 68.5% | 81.3% | 28.6% | 63.5% | 44.7% | 67.5% | 97.5% | 51.4% |
| Cn1cc(/C=C2/C(=O)Nc3ccccc32)c2ccccc21 | 94.9% | 60.5% | 95.5% | 106% | 86.2% | 90.4% | 85.1% | 90.2% | 89.3% | 84.7% | 64.7% | 88.4% | 106% | 102% | 69.2% | 90.4% | 98.2% | 14.8% |
| COc1ccc(C2=NN(C(C)=O)C(c3ccc(Oc4ccnc5cc(Cl)ccc45)c(OC)c3)C2)cc1 (configuration not stated) | 74.4% | 77.1% | 24% | 84.4% | -17.2% (active) | 24.5% | 79.7% | 37.1% | 58.9% | 44.7% | 16.2% | 79.5% | 57% | 74.3% | 37.6% | 25% | 57.2% | 72.9% |
| FC(F)(F)c1[nH]ncc1-c1nc2c(N3CCCCC3)cc3[nH]ncc3c2c2c1CCCC2 | -4.82% (active) | -6.13% (active) | 7.14% (active) | 6.62% (active) | 24.3% | -25% (active) | -8.41% (active) | -2.67% (active) | -11.8% (active) | 44.8% | -4.06% (active) | -52.7% (active) | 10.8% | 6.31% (active) | 3.33% (active) | 3.74% (active) | -8.43% (active) | 11.1% |
| COc1cc(-c2nc(NC(C)=O)sc2-c2ccnc(NCCNS(=O)(=O)c3ccccc3)n2)ccc1Cl | 13.1% | 13.8% | 37.6% | 84.9% | 61.6% | 26.9% | 51.6% | 25.7% | 27.3% | 93.2% | 41.8% | -8.24% (active) | -62.3% (active) | 33.3% | 14.1% | 12.2% | 73.2% | 25.6% |
| CCOC(=O)c1ccc2c(c1)c1c(C)c3ccncc3c(C)c1n2C | 26.8% | -1.7% (active) | 3.64% (active) | -11% (active) | -12.8% (active) | 0.282% (active) | -25.5% (active) | -20.4% (active) | -4.98% (active) | -12.5% (active) | -3.13% (active) | 21.1% | 3.03% (active) | 0.329% (active) | 1.8% (active) | 0.263% (active) | 4.25% (active) | 0.78% (active) |
| COc1ccc(-c2nnc(SCC(=O)Nc3ccc(/C(C)=N\O)cc3)n2-c2ccccc2)cc1OC | 95.4% | 91.6% | 42.7% | 97% | 103% | 4.74% (active) | 70.9% | 82% | 42.8% | 90.6% | 68% | 65.2% | 104% | 115% | 69.2% | 69.2% | 94% | 106% |
| Clc1ccc(-c2nc(-c3c[nH]c4ncccc34)cs2)cc1 | 85.4% [100 µM] | 91.4% [100 µM] | 29.7% [100 µM] | 73.7% [100 µM] | 28.3% [100 µM] | 29.3% [100 µM] | 72.7% [100 µM] | 68.7% [100 µM] | 44.3% [100 µM] | 41.2% [100 µM] | 62.4% [100 µM] | 47.2% [100 µM] | 89.2% [100 µM] | 74.3% [100 µM] | 66.7% [100 µM] | 38.6% [100 µM] | 90.2% [100 µM] | 76.1% [100 µM] |
| Cc1cc2nc3c4ccccc4n(CCN(C)C)c3nc2cc1C | 4.17% (active) | -19.7% (active) | 6.84% (active) | 15.6% | -1.33% (active) | 13.3% | 5.07% (active) | 18% | 3.81% (active) | 6.55% (active) | 32.2% | 53.1% | 8.26% (active) | -30.8% (active) | -0.456% (active) | 7.19% (active) | 22.1% | 17.4% |
| COc1cc(/C=N/Nc2ccccc2F)cc(OC)c1OC | 90.9% | 83.8% | 92% | 94.6% | 92.3% | 111% | 86.1% | 108% | 94.9% | 99.6% | 67.7% | 96% | 94.3% | 93.6% | 78.3% | 84.5% | 108% | 86.3% |
| O=C1Nc2ccccc2C2c3cccn3-c3ccccc3N12 (configuration not stated) | 49.5% | 82.6% | 86.9% | 96.6% | 84.2% | 84.6% | 74.1% | 74.1% | 78.3% | 42.7% | 76% | 82.7% | 7.5% (active) | 49.6% | 60.1% | 78.2% | 77.2% | 62.3% |
| Nc1c(C(=O)O)cc(Cl)cc1[N+](=O)[O-] | 109% | 104% | 92.7% | 90.4% | 99.5% | 101% | 100% | 105% | 101% | 97.8% | 95.6% | 109% | 105% | 99.5% | 95.2% | 94.6% | 95.1% | 105% |
| NC(CSC(c1ccccc1)(c1ccccc1)c1ccc2c(c1)OCO2)C(=O)O (configuration not stated) | 5.57% (active) | -7.99% (active) | 19.4% | 41% | 70.7% | 15.2% | 42.2% | 3.46% (active) | 15.7% | 53.9% | 30.2% | 22.7% | -58% (active) | 12.9% | 10.3% | 7.34% (active) | 9.26% (active) | 13.1% |
| C[N+](C)(C/C=C/c1ccccc1)Cc1ccccc1 | 97.7% | 123% | 107% | 81.2% | 97.4% | 107% | 94.5% | 96.4% | 106% | 99.1% | 94.4% | 96.1% | 101% | 100% | 100% | 95.5% | 95.8% | 95.4% |
| CC1(C)C2CC=C(/C=N/NC(=O)C3CCC(=O)N3)C1C2 (configuration not stated) | 116% | 103% | 105% | 107% | 101% | 106% | 109% | 112% | 104% | 105% | 107% | 105% | 106% | 104% | 99.1% | 108% | 119% | 106% |
| O=C(N/N=C/c1ccc(O)cc1O)c1ccc(Nc2ccnc(C(F)(F)F)c2)cc1 | 91.8% | 59.2% | 48.2% | 53.2% | 38.6% | 38.9% | 77.1% | 61.6% | 86.4% | 64.2% | 4.87% (active) | 41.5% | 44.7% | 49.3% | 25.5% | 27.5% | 64.7% | 57.2% |
| COc1cc2ncnc(Nc3ccc(F)c(Cl)c3)c2cc1OCC(=O)N1CCN(c2ccc(F)cc2)CC1 | 79% | 98.8% | 107% | 60.6% | 82% | 88.1% | 46.9% | 83.4% | 89.3% | 82.7% | 75.2% | 101% | 96.5% | 101% | 83.8% | 88.7% | 98.1% | 100% |
| Cn1cccc1/C=C1\C(=O)Nc2ccccc21 | 72.8% | 103% | 107% | 87.2% | 48% | 94.4% | 76.3% | 74.7% | 101% | 93.2% | 18.2% | 89.6% | 103% | 99.5% | 12.3% | 102% | 48.8% | 21.8% |
